Data on one sequence can be found in publication PMC7862700, “An all-to-all approach to the identification of sequence-specific readers for epigenetic DNA modifications on cytosine”.

Assay in all cases: DAPPL (digital affinity profiling via proximity ligation, sequencing); 10 mM Tris-HCl pH 7.5, 50 mM NaCl, 1 mM DTT, 4% glycerol, room temperature, 30 min; GST-TFs on glutathione beads, 16-mer random dsDNA library, 0.1% formaldehyde crosslink after washing; high values mean tight binding
Assay [1] concerns the target T1, FEV (Homo sapiens, UniProt Q99581 1-238).
T1 sequence: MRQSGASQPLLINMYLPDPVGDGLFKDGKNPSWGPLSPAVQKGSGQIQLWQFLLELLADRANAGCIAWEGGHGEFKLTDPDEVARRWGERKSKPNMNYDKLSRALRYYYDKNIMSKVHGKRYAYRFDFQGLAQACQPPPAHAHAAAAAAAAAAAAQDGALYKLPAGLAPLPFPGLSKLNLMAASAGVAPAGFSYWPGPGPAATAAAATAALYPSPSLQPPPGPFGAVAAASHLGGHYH
To be noted: protein: recombinant; tags: N-terminal GST; dsDNA, one strand shown. Summed up:
(§1)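 A tag-only sample was pooled with DNA-barcoded human transcription factors that had been expressed in yeast as GST fusions and captured on glutathione beads. The pools were incubated for 30 min at room temperature with 200 nmole of a random double-stranded 16-mer DNA library in Tris/NaCl/DTT/glycerol buffer, then washed, crosslinked with 0.1% formaldehyde, proximity-ligated (BsaI/T4 ligase, 1 h, 37 °C), PCR-amplified and sequenced on an Illumina NextSeq500. Binding signal is each hexamer's read frequency for a factor divided by its frequency for the tag-only sample.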

Assay [2] addresses ETV5 (Homo sapiens, UniProt P41161 1-510). To be noted: protein: recombinant; tags: N-terminal GST; dsDNA, one strand shown. Put shortly: as §1
For assay [3], the target named is HSF1 (Homo sapiens, UniProt Q00613 1-529). To be noted: protein: recombinant; tags: N-terminal GST; chain copies: 3; dsDNA, one strand shown. Summed up:
as §1

In assay [4] the target is T2, SPIC (Homo sapiens, UniProt Q8N5J4 1-248).
T2 sequence: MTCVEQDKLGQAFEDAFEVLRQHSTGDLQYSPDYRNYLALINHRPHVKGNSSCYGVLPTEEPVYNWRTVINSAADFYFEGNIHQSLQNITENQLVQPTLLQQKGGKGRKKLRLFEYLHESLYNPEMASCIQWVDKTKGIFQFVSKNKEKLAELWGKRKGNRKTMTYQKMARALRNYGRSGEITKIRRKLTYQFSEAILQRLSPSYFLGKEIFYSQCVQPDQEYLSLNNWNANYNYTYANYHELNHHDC
To be noted: protein: recombinant; tags: N-terminal GST; dsDNA, one strand shown. Summed up: as §1

Assay [5] has as its target ELF4 (Homo sapiens, UniProt Q99607 1-663). Conditions: protein: recombinant; tags: N-terminal GST; dsDNA, one strand shown. Summed up:
as §1

Assay [6] deals with T3, ELK4 (Homo sapiens, UniProt P28324-2 1-405).
T3 sequence: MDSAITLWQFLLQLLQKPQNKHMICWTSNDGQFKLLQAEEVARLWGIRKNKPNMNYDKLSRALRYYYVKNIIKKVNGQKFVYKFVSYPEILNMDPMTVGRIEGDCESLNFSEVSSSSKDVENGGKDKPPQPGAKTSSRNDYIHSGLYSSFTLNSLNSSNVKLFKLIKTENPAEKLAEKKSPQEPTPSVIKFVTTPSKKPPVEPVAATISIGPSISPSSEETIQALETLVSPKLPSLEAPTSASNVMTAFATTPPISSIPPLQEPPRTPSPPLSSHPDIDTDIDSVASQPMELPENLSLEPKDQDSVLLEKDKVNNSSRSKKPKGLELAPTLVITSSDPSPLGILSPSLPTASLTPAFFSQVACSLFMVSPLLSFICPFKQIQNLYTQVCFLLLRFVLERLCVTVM
Conditions: protein: recombinant; tags: N-terminal GST; dsDNA, one strand shown. Put shortly:
as §1

The target in assay [7] is T4, ETV2 (Homo sapiens, UniProt O00321 1-342).
T4 sequence: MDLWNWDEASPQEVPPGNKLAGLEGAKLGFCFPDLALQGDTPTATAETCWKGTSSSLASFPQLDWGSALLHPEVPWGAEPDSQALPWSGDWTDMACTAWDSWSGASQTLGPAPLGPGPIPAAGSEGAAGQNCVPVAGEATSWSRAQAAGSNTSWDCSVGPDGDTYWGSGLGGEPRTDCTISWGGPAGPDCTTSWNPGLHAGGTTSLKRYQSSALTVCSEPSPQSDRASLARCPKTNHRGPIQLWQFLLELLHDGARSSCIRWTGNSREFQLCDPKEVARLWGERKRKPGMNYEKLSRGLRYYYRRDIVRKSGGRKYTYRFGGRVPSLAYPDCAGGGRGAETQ
Conditions: protein: recombinant; tags: N-terminal GST; dsDNA, one strand shown. Put shortly: as §1

The target of assay [8] is T5, ELF3 (Homo sapiens, UniProt P78545 1-371).
T5 sequence: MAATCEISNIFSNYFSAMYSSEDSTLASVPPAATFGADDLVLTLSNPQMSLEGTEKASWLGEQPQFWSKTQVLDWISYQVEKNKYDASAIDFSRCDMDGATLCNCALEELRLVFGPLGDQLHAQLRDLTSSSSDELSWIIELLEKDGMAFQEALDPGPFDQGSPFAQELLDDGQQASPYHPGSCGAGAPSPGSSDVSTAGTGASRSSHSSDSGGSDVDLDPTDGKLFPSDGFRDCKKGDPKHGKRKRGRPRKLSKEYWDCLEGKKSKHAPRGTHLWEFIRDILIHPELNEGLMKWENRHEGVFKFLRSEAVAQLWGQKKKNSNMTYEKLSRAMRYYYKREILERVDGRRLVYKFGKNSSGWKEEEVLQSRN
Conditions: protein: recombinant; tags: N-terminal GST; dsDNA, one strand shown. Put shortly: as §1

The target in assay [9] is CRX (Homo sapiens, UniProt O43186 1-299). To be noted: protein: recombinant; tags: N-terminal GST; dsDNA, one strand shown. Summed up: as §1
Assay [10] has as its target ETV1 (Homo sapiens, UniProt P50549 1-477). To be noted: protein: recombinant; tags: N-terminal GST; dsDNA, one strand shown. Summed up:
as §1

Sequence of HSF1 (Q00613 whole entry): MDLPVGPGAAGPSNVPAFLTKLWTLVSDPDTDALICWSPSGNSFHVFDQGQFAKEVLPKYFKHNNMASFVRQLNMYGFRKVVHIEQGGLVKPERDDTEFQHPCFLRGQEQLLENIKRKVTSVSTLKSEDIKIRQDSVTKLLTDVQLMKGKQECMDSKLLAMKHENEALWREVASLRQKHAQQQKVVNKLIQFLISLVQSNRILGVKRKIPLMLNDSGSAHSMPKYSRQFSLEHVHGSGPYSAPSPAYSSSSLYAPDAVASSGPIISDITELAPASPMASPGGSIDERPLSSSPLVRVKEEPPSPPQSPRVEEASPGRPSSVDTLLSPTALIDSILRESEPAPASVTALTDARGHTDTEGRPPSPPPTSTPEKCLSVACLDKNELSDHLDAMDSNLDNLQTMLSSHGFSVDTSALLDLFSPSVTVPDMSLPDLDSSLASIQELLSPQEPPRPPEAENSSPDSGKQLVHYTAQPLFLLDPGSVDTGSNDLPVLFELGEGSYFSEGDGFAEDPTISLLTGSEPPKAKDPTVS
Sequence of ELF4 (Q99607 whole entry): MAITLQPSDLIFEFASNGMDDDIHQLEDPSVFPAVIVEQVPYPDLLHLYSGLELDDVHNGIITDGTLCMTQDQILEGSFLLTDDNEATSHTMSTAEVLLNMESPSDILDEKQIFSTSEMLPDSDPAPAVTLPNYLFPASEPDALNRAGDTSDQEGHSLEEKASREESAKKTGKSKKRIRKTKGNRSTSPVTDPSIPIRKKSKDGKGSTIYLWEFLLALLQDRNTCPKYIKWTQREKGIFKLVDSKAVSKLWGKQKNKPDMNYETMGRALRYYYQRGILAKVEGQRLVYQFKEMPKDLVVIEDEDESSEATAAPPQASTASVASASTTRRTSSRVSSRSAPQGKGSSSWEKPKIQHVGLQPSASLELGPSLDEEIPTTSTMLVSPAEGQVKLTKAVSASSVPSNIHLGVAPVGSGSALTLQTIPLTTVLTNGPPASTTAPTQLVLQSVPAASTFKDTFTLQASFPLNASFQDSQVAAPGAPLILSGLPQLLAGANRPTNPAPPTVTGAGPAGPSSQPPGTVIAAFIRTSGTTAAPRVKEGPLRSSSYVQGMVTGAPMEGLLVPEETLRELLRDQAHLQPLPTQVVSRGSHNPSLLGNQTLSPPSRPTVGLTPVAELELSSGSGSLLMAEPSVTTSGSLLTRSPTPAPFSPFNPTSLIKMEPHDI
Sequence of ETV1 (P50549 whole entry): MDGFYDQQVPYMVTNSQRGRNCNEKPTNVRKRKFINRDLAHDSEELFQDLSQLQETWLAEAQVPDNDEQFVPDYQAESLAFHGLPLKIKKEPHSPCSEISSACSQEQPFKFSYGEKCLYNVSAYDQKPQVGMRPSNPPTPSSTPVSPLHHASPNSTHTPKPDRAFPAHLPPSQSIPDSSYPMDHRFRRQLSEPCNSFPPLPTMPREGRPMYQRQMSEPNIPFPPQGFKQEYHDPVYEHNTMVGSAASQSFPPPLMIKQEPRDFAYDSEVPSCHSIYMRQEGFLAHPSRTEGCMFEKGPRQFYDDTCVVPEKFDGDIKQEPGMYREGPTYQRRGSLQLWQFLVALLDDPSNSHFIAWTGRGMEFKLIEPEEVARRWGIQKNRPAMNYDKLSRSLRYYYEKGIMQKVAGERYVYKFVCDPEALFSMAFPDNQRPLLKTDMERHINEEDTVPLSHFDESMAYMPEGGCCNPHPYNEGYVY
Sequence of ETV5 (P41161 whole entry): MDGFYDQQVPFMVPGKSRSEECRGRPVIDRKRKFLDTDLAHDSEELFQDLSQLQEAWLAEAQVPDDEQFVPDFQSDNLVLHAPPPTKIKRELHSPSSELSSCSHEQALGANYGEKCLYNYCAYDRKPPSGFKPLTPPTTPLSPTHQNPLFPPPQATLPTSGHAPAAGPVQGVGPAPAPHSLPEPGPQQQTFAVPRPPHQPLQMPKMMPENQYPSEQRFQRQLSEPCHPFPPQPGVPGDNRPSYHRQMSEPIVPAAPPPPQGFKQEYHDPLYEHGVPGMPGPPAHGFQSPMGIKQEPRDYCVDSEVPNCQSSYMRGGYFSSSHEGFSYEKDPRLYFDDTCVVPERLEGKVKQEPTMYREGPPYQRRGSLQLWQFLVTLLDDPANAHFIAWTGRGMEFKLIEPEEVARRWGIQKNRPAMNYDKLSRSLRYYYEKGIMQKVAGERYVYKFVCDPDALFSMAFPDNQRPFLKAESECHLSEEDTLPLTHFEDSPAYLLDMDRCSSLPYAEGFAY
Sequence of CRX (O43186 whole entry): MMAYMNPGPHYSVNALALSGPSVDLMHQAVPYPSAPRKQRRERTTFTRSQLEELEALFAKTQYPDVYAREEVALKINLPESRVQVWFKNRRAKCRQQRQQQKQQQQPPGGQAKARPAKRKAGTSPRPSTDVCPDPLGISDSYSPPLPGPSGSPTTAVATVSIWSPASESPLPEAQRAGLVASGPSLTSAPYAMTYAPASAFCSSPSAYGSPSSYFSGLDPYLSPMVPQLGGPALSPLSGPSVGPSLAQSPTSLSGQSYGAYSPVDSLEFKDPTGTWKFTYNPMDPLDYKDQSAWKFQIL

As for TCTTCA, the binding signal is 1.15 fold enrichment (6-mer frequency, TF over GST control) in assay [1]; 1.17 fold enrichment (6-mer frequency, TF over GST control) in assay [2]; 1.24 fold enrichment (6-mer frequency, TF over GST control) in assay [3]; 1.14 fold enrichment (6-mer frequency, TF over GST control) in assay [4]; 1.2 fold enrichment (6-mer frequency, TF over GST control) in [5]; 1.07 fold enrichment (6-mer frequency, TF over GST control) in assay [6]. Also, the binding signal in assay [7] was 1.18 fold enrichment (6-mer frequency, TF over GST control); in assay [8], 1.46 fold enrichment (6-mer frequency, TF over GST control); in assay [9], 1.14 fold enrichment (6-mer frequency, TF over GST control); in assay [10], 1.28 fold enrichment (6-mer frequency, TF over GST control).
